Reference: PubChem BioAssay (NCATS)
Several values for one entry are separate records, joined by “and”; a condition that tells them apart may be missing. Equal values may be shown once. Records with an inconclusive call do not appear. Some structures have more than one record in an assay (separate samples or runs), and their calls can disagree. Activity calls are given as the source filed them. Calls come from the whole dose curve; as a rule, active = well fitted curve in the direction sought with a large enough effect; inconclusive = small, poorly fitted or top-dose-only effect, or another doubt; inactive = no such curve, though single readings can be large; an effect the other way counts as inactive or inconclusive.

Columns and labels:
[1] = Viability qHTS for spleen associated tyrosine kinase inhibitor (SYKi) naive MV4-11 cells (AID 1963823); note: nearly all actives have a fitted effect of over 40% in size
How it was run: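 Read-out: CellTiter-Glo luminescence. Exposure: 72 hr, 37 C, 5% CO2, 95% humidity. Cells: MV4-11 without SYK inhibitor history, 500/well, qHTS format.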

[2] = Viability qHTS for spleen associated tyrosine kinase inhibitor (SYKi) drug resistant MV4-11 cells (AID 1963824); note: nearly all actives have a fitted effect of over 35% in size
How it was run: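 SYK inhibitor-resistant MV4-11 AML cells, 500 per well, added to predispensed compounds and incubated 72 hr at 37 C, 5% CO2. Viability measured by CellTiter-Glo luminescence after 10 min at room temperature.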

[3] = Cellular viability qHTS for adrenocortical cancer (ACC) cell line SW-13 (AID 1963989); settings: SW-13 ACC cells viability, CellTiter-Glo, 48 h; activity (max response): stronger effect = lower value; note: nearly all actives have a fitted effect of over 65% in size;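 for activity (max response): cells grown in serum-free medium with ITS supplement; % is set by controls: 0 for no effect and ±100 for the full control effect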
How it was run: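 Compound titrations (up to 46 uM final, in DMSO) were applied to SW-13 cells for 48 h at 37C/5% CO2. Reading used CellTiter-Glo after 20 min at room temperature; fitted curves yielded IC50 and efficacy.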

[4] = Cellular viability qHTS for adrenocortical cancer (ACC) cell line NCI-H295R (AID 1963990); note: nearly all actives have a fitted effect of over 60% in size
How it was run: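 Readout: CellTiter-Glo luminescence, 20 min RT. Exposure: 48 h, 37C/5% CO2. Cells: NCI-H295R, ITS-DMEM serum-free. Range: up to 46 uM. Analysis: 4PL fit, IC50 plus efficacy.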
Potency is the fitted concentration of half-maximal effect.

| SMILES | Potency [1] | Potency [2] | Potency [3] | Potency [4] | activity (max response) [3] |
| --- | --- | --- | --- | --- | --- |
| COc1ccc(S(=O)(=O)N(C(C)=O)c2ccccc2/C=C/c2cc[n+]([O-])cc2)cc1 | 934 nM (active) | 833 nM (active) | 1.12 µM (active) | 1.41 µM (active) |  |
| CNCc1ccccc1 | inactive | inactive |  | inactive | 8.2% (inactive) |
| C[C@]12CC[C@@H]3c4ccc(O)cc4C[C@@H](CCCCCCCCCS(=O)CCCC(F)(F)C(F)(F)F)[C@H]3[C@@H]1CC[C@@H]2O (some centres undefined) | inactive | inactive |  | inactive | -10.5% (inactive) |
| Cc1cc(OCCCc2c3n(c4c(-c5c(C)nn(C)c5C)c(Cl)ccc24)[C@H](C)CN(c2cn(C)c4ccc(C(=O)O)cc24)C3=O)cc(C)c1Cl | 742 nM (active) | 662 nM (active) | 2 µM (active) | 2 µM (active) |  |
| O=C1[C@H](CC[C@H](O)c2ccc(F)cc2)[C@@H](c2ccc(O)cc2)N1c1ccc(F)cc1 | 20.6 µM (active) and 20.9 µM (active) | 14.6 µM (active) and 20.9 µM (active) |  | inactive | -3.67% (inactive) and -14.5% (inactive) |
| COc1cc(C(N)=O)ccc1NC(=O)[C@@H]1N[C@@H](CC(C)(C)C)[C@@]2(C(=O)Nc3cc(Cl)ccc32)[C@H]1c1cccc(Cl)c1F | 5900 nM (active) | 4680 nM (active) | 15.8 µM (active) | 11.2 µM (active) |  |
| Cc1cc(O)c(-c2ccc([C@@H](C)CN(C)C)cc2)c2c1[nH]c(=O)c1sccc12 | 18.4 nM (active) | 9.2 nM (active) | 0.0891 µM (active) | 0.251 µM (active) |  |
| CC(C)=CCC/C(C)=C/CO | inactive | inactive |  | inactive | 10% (inactive) |
| Cc1c(O)cccc1C(=O)N[C@@H](CSc1ccccc1)[C@H](O)CN1C[C@H]2CCCC[C@H]2C[C@H]1C(=O)NC(C)(C)C | 23700 nM (active) | 13300 nM (active) | 20.6 µM (active) | 6.51 µM (active) |  |
| Nc1ncnc2c1ncn2[C@@H]1O[C@H](CO)C[C@H]1O | inactive | inactive |  | 15.8 µM (active) | -9.5% (inactive) |
| O=C(O)C1=CO[C@@H](O[C@@H]2O[C@H](CO)[C@@H](O)[C@H](O)[C@H]2O)[C@@H]2C(CO)=CC[C@H]12 | 10.1 µM (active) and inactive | 12.8 µM (active) and inactive |  | inactive | 7.35% (inactive) |
| O=C(/C=C/C#Cc1cccc(NS(=O)(=O)c2ccccc2)c1)NO | 407 nM (active) | 363 nM (active) | 8.02 µM (active) | 3.19 µM (active) |  |
| Cc1c(CN2CCC(Nc3ncnc4sc(CC(F)(F)F)cc34)CC2)ccc2c1cc(C#N)n2Cc1cn[nH]c1 | 525 nM (active) | 468 nM (active) | 4.47 µM (active) | 6.31 µM (active) |  |
| c1cn2cc(-c3ccc4cn[nH]c4c3)nc(Nc3ccc(N4CCOCC4)cc3)c2n1 | 651 nM (active) | 820 nM (active) and 1.32 µM (active) |  | inactive | 2.68% (inactive) |
| CC(C)CNc1ccnc(NCc2csc(-c3ccccc3)n2)n1 | 1660 nM (active) | 1160 nM (active) | 11.2 µM (active) | 11.2 µM (active) |  |
| CC(=O)N(c1onc(C)c1C)S(=O)(=O)c1ccc(N)cc1 | inactive | inactive |  | inactive | 0.743% (inactive) |
| COc1cc(N2CCN(C)CC2)ccc1Nc1nccc(-c2cn(C)c3cnccc23)n1 | 116 nM (active) and 209 nM (active) | 517 nM (active) and 590 nM (active) |  | 25.1 µM (active) | -3.47% (inactive) |
| COc1cc([C@@H]2c3cc4c(cc3[C@@H](O[C@@H]3O[C@@H]5CO[C@@H](c6cccs6)O[C@H]5[C@H](O)[C@H]3O)[C@H]3COC(=O)[C@H]23)OCO4)cc(OC)c1O | 74.2 nM (active) | 74.2 nM (active) | 2.51 µM (active) | 7.08 µM (active) |  |
| CCCN1CCN(c2ccc(C(=O)NC3(C(=O)NCC#N)CCCCC3)cc2)CC1 | inactive | inactive |  | inactive | -11.1% (inactive) |
| CC(=O)OCC(COC(C)=O)OC(C)=O | inactive | inactive |  | inactive | 3.85% (inactive) |
| CCC1Nc2cc(Cl)c(S(N)(=O)=O)cc2S(=O)(=O)N1 (centres undefined) | inactive | inactive |  | inactive | 2.08% (inactive) |
